Hits are enriched below; roughly 8% of the tested compounds scored in any of these assays.
FBPA coupling cs: inhibits coupling enzyme system, counter-screen for aldolase hits. coupling enzyme system counterscreen, AmpLite Red fluorescence. activity change, negative = inhibition, % at 58.2 µM, hits read low. hit rate 0.67% among 290,000. AID 2472; in the data active = activity change below about -30%
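Compounds tested against the coupling enzymes alone at 57.5 uM final; readout was AmpLite Red fluorescence (525/598 nm) after 20 min at RT.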
RORgamma inh: inhibitors of mouse ROR gamma transcriptional activity | hit rate 5.4% among 310,000 | AID 2551 | Drosophila S2 Gal4-RORgamma UAS-luciferase reporter, 20 h | P51450 | Potency, µM (highest dose often 53.6 µM), for inactives: at the highest dose activity change, negative = inhibition, usual class: inhibitors; note: potency is the fitted concentration of half-maximal effect; nearly all actives have a fitted effect of over 60% in size
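Drosophila Schneider cells stably carrying a metallothionein-driven Gal4 DBD–ROR gamma fusion and a UAS-Photinus luciferase reporter were exposed to compound for 1 hr, then induced with copper sulfate (700 uM final) for 20 hr at ambient temperature before luminescence reading.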
TSHR antag: blocks TSH signaling through the human TSH receptor; TSHR-expressing cells, TSH-stimulated cAMP HTRF, 2 h; stronger effect = lower value; activity change, negative = inhibition, % at 11.5 µM; hit rate 0.2% among 330,000;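 active = activity change below a set negative limit, meaning inhibition stronger than a set level, cut at about -70% in these data; inconclusive = activity change between two set negative limits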
Target sequence (P16473 whole entry, looked up): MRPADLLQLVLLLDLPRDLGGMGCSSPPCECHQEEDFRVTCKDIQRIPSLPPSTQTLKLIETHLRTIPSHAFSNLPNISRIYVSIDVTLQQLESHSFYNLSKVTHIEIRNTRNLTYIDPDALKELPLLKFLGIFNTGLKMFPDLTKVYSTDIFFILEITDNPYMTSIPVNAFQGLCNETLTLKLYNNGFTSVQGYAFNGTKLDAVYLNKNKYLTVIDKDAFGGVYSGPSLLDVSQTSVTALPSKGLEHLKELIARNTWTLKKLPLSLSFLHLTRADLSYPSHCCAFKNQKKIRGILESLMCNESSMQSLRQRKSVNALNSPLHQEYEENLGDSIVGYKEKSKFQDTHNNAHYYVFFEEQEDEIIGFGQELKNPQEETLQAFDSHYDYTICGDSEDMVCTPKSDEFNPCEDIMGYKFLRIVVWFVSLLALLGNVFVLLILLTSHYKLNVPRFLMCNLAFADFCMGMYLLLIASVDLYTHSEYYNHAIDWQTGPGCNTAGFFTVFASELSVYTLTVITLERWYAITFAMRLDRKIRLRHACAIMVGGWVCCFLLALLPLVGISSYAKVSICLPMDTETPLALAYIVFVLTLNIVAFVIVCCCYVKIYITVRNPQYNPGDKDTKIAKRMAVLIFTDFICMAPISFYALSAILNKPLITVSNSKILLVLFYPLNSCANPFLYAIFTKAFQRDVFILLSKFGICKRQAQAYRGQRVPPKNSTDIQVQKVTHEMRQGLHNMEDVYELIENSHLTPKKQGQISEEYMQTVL
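Read-out is FRET at 665 nm (cryptate excitation 337 nm) from a cryptate-tagged anti-cAMP antibody, competed by cell cAMP against cAMP-d2. Compounds are tested on freshly harvested TSHR cells challenged with 4nM TSH (EC80) for 2 hours at 37 deg C.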
Gal4-VP16 FLuc: counter-screen for ROR gamma inhibitors: Gal4-VP16 reporter; Drosophila S2 Gal4-VP16 UAS-luciferase, luminescence, 20 h; Potency, µM (highest dose often 53.6 µM), inactives show at the highest dose activity, negative = inhibition, most hits filed as inhibitors; hit rate 3.5% among 310,000; AID 2546;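 note: Gal4-VP16 expression switched on by copper sulfate through the metallothionein promoter; potency is the fitted concentration of half-maximal effect; nearly all actives have a fitted effect of over 50% in size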
ELG1 repair inh: ELG1-dependent DNA repair inhibition; hit rate 2.3% among 330,000; Potency, µM (top dose mostly 46.1 µM), without a hit: at the highest dose activity change, negative = inhibition, actives largely listed as inhibitors; HEK293T ELG1-luciferase reporter, luminescence, 16 h; DNA damage induced by 5-fluorouridine; note: potency is the fitted concentration of half-maximal effect; nearly all actives have a fitted effect of over 55% in size
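5-Fluorouridine DNA damage + compound/DMSO, 2,000 cells/well, 16 h, 37 °C/5% CO2. ONE-Glo, 30 min RT, luminescence. Readout = decrease in reporter signal.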
An asterisk follows results filed as active; ? = inconclusive; / = no result given; [ ] = dose if it differs, or a comment. Unless noted, calls come from the whole dose curve; as a rule, active = well fitted curve in the direction sought with a large enough effect; inconclusive = small, poorly fitted or top-dose-only effect, or another doubt; inactive = no such curve, though single readings can be large; an effect the other way counts as inactive or inconclusive. % is set by controls: 0 for no effect and ±100 for the full control effect.

SMILES	FBPA coupling cs	RORgamma inh	TSHR antag	Gal4-VP16 FLuc	ELG1 repair inh
Cc1cc(OC(=O)c2ccccc2C)c([N+](=O)[O-])c(=O)[nH]1	/	-14%	0	-4%	0%
O=C(Nc1nnc(-c2ccncc2)o1)c1ccccc1F	4	?	10	10µM*	-9%
O=S(=O)(c1ccccc1)N1CCN(C(=S)Nc2ccccc2)CC1	/	-15%	20	-5%	-10%
CC(C)c1onc(C(=O)Nc2ccc3c(c2)OCO3)c1[N+](=O)[O-]	/	19%	-11	?	29%
Cc1noc(C)c1S(=O)(=O)Nc1ccc2c(c1)C(=O)N([C@H](C)CO)C[C@H](C)[C@@H](CN(C)S(=O)(=O)c1ccccc1)O2	/	/	7	/	?
COc1ccc(-c2cc3nc(CCl)[nH]c(=O)c3s2)cc1	2	?	-4	10µM*	?
O=C(CCOc1ccccc1)Nc1nnc(-c2ccc3c(c2)OCCO3)o1	-1	8.9µM*	-8	20µM*	-12%
COc1cc(C(=O)OCc2ccc(C)cc2)cc(NC(=O)c2cccs2)c1OC	3	?	-17	-10%	21µM*
COc1ccc(-c2cc3nc(C)cc(N4CC(C)CC(C)C4)n3n2)cc1 (stereo not given)	1	?	5	?	?
CN(c1ccccc1)S(=O)(=O)c1cccc(C(=O)Nc2ncn[nH]2)c1	2	8.9µM*	-6	?	-4%
COC(=O)c1ccc(C(=O)OC)c(NC(=O)CSc2cccc[n+]2[O-])c1	-3	5µM*	1	3.5µM*	?
N#C/C(=C/c1cccnc1)c1ccccc1	-4	-33%	1	5%	0%
Cc1cc(C(=O)NNC(=S)NCC(C)C)no1	1	7.9µM*	6	-24%	-1%
O=C(NC(=S)NCC1CCCO1)c1ccccc1Br (stereo not given)	0	?	0	-17%	7%
COc1ccc(-c2n[nH]c(=S)n2Cc2ccccc2)cc1	4	7.9µM*	-6	7.1µM*	-5%
CCOC(=O)C1=C(c2ccccc2)NC(SCC(=O)NC2CCCCC2)=C(C#N)C1c1ccco1 (stereo not given)	1	?	0	-10%	18µM*
COc1ccc(/C=C\C(=O)Oc2cccc(/C=N/NC(=O)Cc3ccc(OC)c(OC)c3)c2)cc1	-5	-28%	0	13µM*	?
Cc1ccc(NC(=O)N2CCCCCC2)c(C)c1	2	-11%	-7	8%	?
CC(=O)NCCNc1nc(-c2cccc(NS(C)(=O)=O)c2)nc2ccccc12	1	2%	/	8%	/
CCCCn1c(N)c(N(C)C(=O)c2ccc(Br)o2)c(=O)[nH]c1=O	/	/	-10	/	6%
COc1ccc(-c2cn(-c3ccc(C)c(C)c3)c(=S)[nH]2)cc1OC	2	?	4	13µM*	0%
O=C(O)CN1C(=O)/C(=C/c2ccc(SCc3ccccc3)o2)SC1=S	-55*	?	-17	?	11%
O=C1CSC(=S)N1/N=C/c1cccc(C(F)(F)F)c1	-5	7.9µM*	12	?	11%
CSCC[C@H](NC(=O)[C@H](CC(C)C)NC(=O)CCNC(=O)[C@@H](NC(=O)[C@H](Cc1ccccc1)NC(=O)[C@H](CO)NC(=O)[C@@H](N)CC(=O)O)C(C)C)C(N)=O	-3	-10%	/	-4%	/
O=c1oc(-c2ccccc2)nc2c1C1(CCCCC1)Cc1ccccc1-2	3	-25%	19	-1%	1%
SMILES	FBPA coupling cs	RORgamma inh	TSHR antag	Gal4-VP16 FLuc	ELG1 repair inh
O=C(NNC(=S)Nc1cccc(Cl)c1)c1ccccc1	/	-45%	-3	-9%	?
Cc1ccc(S(=O)(=O)CCC(=O)Nc2nc(-c3ccncc3)cs2)cc1	6	-9%	-11	-1%	-10%
FC(F)(F)c1ccccc1-c1cc(N2CCNCC2)ncn1	1	-7%	/	-7%	/
COc1ccc(N2CCN(C(=O)CNC(=O)c3ccccc3Cl)CC2)cc1	2	-11%	-1	2%	-5%
CCN(CC)CC(=O)Nc1sc(C)cc1C(=O)c1ccccc1	0	7.1µM*	-8	?	-2%
N#Cc1ccc(C(=O)Nc2nc3ccccc3[nH]2)cc1	0	3.5µM*	4	7.1µM*	?
Cc1cc(C)nc(-n2nc(C)cc2NC(=O)CNCc2ccccc2)n1	-1	5.6µM*	4	?	1%
CCCCNc1c(-c2cccc(-c3ccc(OC)cc3)c2)nc2cc(C)ccn12	/	/	-22	/	23µM*
O=C(NCCCn1ccnc1)/C(=C\c1ccc(Br)cc1)NC(=O)c1ccccc1	/	21%	4	-5%	0%
O=C(NC(=S)Nc1ccc2oc(-c3ccncc3)nc2c1)c1ccccc1F	-3	-22%	5	3%	11%
COc1ccc(NC(=O)CN2CCN(c3ccccc3)CC2)cc1	-1	7%	-2	14%	5%
O=S(=O)(c1ccc(Cl)cc1)c1snnc1-c1ccccc1	-9	?	-10	?	?
COC(=O)c1ccc(NC(=S)N2CCN(Cc3cccc(C)c3)CC2)cc1	1	11µM*	32	?	-19%
COc1cc(C2C3=C(CCCC3=O)Nc3[nH]n(-c4ccccc4)c(=O)c32)ccc1OC(C)=O (stereo not given)	1	6%	3	-9%	15%
C/C(=N\NC(=O)c1ccc(Cn2cc(Br)cn2)o1)c1cccc(NC(=O)C(C)C)c1	0	40%	8	3%	5.8µM*
CCC1(C)N=C(N)Nc2nc3cc(C)c(C)cc3n21 (stereo not given)	4	16%	-25	-2%	-2%
CCc1nc(N2CCN(C(=S)NCCCOC)CC2)c2c3c(sc2n1)CCCC3	1	14µM*	-15	?	?
CSc1cccc(NS(=O)(=O)c2ccc(C(C)=O)cc2)c1	0	?	-2	?	7.3µM*
Cc1ccc(SC(CC(=O)c2ccc(F)cc2)C(=O)O)cc1 (stereo not given)	6	?	-35	-72%	-11%
COc1ccc2cc(CN(CC3CCCO3)C(=O)Nc3ccccc3)c(=O)[nH]c2c1 (stereo not given)	-2	1%	-6	0%	18µM*
Cc1nn(CC(=O)NN)c(C)c1Br	-2	-18%	8	7%	6%
CC1(C)CC(NC(=O)c2cc(S(=O)(=O)N3CCOCC3)c(Cl)cc2Cl)CC(C)(C)N1	/	/	5	/	11%

Screening results deposited in PubChem BioAssay by National Center for Advancing Translational Sciences (NCATS).
